Experimental data: the supplement of paper PMC6411743
± gives the standard deviation of the averaged measurements. About 6,200 targets were measured; listed, in parts, are those with the largest changes and a random draw of the rest.

Compound: Nc1ncnc2c1ncn2[C@@H]1O[C@H](COP(=O)(O)OP(=O)(O)NP(=O)(O)O)[C@@H](O)[C@H]1O [adenylyl imidodiphosphate]
Experiment: NP40-soluble protein abundance relative to vehicle (solubility fold change) (ratio); higher = more soluble protein in presence of AMP-PNP
Method in brief: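 Jurkat crude lysate prepared with a Dounce homogeniser was treated at eight concentrations spanning 0.1 to 10 mM, 10 min at room temperature then 3 min at 37 °C. Solubilisation with 0.8% NP40 and benzonase and ultracentrifugation preceded TMT labelling of the supernatant for LC-MS/MS. Fold change against the detergent-processed vehicle was determined per replicate from vsn-normalised intensities, across three independent experiments.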

Chain of UniProt Q96JP5 (Q96JP5 whole entry, one chain of several): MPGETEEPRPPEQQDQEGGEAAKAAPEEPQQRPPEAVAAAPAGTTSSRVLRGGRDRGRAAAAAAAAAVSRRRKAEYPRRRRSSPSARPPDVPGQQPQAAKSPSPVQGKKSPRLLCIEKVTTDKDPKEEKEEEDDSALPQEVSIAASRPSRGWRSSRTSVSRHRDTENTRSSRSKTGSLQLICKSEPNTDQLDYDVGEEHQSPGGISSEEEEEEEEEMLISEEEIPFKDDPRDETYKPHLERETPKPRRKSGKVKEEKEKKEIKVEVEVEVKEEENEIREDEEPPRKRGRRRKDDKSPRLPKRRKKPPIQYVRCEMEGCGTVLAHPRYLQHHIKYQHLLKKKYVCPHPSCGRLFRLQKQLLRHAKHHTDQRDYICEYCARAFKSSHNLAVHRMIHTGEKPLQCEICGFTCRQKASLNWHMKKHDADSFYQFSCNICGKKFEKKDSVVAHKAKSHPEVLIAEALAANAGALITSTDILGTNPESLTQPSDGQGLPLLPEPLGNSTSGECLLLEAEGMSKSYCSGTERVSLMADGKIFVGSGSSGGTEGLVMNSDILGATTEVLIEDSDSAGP
Chain of UniProt Q9Y3B4 (Q9Y3B4 whole entry): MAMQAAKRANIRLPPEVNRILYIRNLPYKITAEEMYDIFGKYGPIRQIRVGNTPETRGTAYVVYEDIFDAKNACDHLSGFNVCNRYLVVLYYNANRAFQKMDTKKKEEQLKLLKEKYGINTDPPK
Chain of UniProt Q9NPG3 (Q9NPG3 whole entry): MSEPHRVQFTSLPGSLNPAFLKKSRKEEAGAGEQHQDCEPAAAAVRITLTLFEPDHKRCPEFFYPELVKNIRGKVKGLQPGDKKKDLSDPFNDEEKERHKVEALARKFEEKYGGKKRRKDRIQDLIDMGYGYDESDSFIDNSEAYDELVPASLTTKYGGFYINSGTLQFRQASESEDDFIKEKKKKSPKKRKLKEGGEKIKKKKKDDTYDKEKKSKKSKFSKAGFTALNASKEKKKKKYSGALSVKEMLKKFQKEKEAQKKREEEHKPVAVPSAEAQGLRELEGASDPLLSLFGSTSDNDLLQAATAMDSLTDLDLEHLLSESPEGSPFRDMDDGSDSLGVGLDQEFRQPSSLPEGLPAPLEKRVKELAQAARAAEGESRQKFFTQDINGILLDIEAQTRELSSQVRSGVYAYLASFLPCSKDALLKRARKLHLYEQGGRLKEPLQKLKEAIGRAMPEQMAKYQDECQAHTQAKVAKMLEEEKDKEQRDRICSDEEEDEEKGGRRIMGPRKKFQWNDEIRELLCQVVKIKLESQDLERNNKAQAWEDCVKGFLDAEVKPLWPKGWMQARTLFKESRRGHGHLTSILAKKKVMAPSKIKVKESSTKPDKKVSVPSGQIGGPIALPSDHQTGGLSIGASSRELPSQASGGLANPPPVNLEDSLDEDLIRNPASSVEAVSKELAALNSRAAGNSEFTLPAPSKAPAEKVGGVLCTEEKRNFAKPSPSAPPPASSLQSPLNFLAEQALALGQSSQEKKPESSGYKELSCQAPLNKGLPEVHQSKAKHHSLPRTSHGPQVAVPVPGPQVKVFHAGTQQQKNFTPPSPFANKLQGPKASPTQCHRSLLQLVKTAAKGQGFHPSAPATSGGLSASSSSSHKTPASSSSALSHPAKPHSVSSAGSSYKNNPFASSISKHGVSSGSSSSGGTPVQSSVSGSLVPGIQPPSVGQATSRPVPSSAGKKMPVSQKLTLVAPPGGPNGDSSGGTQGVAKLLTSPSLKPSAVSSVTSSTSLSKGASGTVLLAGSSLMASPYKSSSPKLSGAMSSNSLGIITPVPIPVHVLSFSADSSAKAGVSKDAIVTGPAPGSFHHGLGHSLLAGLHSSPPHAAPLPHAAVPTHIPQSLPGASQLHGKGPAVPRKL
Chain of UniProt Q9Y508 (Q9Y508 whole entry): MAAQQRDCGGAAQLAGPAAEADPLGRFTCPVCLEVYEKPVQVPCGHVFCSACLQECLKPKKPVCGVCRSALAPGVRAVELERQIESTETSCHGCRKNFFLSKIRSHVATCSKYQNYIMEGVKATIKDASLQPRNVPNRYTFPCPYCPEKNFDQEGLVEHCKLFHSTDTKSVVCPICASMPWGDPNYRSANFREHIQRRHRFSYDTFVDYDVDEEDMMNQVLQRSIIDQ
Chain of UniProt Q9NR30 (Q9NR30 whole entry): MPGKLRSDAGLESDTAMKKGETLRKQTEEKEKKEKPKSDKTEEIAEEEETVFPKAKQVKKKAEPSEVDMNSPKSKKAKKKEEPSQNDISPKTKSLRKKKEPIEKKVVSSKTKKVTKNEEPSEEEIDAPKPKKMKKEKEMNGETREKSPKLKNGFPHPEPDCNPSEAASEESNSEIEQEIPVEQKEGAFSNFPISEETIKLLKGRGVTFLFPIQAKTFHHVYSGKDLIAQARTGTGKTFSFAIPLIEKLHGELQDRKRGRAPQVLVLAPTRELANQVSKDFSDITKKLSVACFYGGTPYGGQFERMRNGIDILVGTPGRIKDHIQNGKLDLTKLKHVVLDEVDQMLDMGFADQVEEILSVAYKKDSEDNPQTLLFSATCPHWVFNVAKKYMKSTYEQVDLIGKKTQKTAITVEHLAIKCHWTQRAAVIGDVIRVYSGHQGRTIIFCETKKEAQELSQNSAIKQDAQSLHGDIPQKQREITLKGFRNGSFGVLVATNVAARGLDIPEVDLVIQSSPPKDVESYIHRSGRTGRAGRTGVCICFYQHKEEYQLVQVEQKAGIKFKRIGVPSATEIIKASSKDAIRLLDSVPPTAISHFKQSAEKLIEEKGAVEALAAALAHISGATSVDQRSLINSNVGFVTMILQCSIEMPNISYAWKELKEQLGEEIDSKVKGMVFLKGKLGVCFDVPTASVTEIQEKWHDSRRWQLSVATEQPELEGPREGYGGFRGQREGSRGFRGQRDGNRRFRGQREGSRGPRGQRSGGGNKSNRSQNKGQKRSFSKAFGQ
Chain of UniProt Q9HCJ0 (Q9HCJ0 whole entry): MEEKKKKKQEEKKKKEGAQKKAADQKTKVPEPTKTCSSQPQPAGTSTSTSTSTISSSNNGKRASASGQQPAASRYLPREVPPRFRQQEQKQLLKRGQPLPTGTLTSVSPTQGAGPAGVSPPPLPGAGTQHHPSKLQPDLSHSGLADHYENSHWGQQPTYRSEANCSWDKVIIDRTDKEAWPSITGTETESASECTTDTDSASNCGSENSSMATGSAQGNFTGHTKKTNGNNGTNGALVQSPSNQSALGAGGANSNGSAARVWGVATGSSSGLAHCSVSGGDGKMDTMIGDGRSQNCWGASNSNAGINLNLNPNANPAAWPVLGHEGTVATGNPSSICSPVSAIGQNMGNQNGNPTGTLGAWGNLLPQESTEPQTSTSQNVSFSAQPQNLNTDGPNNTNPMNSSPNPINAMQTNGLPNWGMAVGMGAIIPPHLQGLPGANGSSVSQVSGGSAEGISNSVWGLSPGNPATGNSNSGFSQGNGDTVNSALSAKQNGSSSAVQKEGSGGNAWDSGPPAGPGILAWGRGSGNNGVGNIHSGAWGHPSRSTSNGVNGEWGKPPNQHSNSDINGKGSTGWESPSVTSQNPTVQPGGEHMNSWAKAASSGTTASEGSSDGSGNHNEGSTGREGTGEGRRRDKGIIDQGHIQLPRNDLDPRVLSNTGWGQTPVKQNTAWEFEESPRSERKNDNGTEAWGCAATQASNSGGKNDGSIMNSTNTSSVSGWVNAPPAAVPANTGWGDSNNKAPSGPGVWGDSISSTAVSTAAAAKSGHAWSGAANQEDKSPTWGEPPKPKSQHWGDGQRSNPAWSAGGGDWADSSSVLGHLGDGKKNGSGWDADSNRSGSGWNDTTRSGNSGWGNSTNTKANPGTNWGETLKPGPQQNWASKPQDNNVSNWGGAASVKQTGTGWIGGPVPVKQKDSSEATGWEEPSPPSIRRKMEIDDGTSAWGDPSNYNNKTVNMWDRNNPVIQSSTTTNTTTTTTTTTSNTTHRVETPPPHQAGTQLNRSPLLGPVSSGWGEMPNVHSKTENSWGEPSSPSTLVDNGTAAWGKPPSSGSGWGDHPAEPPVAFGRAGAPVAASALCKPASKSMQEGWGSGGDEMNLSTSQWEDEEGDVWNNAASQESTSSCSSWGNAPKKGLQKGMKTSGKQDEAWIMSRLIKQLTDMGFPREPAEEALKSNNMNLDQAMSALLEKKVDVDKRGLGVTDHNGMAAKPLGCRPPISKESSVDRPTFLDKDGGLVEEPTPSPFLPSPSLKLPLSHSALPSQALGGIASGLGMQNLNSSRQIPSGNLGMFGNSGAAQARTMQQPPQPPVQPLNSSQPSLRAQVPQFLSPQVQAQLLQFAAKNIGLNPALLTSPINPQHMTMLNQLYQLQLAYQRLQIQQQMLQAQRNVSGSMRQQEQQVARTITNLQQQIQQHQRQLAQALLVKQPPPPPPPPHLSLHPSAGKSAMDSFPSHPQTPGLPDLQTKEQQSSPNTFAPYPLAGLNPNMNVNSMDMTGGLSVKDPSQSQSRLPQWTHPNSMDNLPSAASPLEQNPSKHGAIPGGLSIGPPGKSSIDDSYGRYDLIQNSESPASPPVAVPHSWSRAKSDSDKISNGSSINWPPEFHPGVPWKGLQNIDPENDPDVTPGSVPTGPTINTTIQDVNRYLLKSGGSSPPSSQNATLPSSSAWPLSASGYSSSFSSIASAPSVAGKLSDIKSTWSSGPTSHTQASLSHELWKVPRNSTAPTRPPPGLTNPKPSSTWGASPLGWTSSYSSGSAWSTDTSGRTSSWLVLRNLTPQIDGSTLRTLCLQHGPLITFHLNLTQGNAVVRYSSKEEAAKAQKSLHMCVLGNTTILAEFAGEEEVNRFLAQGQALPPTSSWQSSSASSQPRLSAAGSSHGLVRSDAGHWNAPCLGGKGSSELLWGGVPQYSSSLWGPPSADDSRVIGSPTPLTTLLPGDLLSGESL
Chain of UniProt Q9Y294 (Q9Y294 whole entry): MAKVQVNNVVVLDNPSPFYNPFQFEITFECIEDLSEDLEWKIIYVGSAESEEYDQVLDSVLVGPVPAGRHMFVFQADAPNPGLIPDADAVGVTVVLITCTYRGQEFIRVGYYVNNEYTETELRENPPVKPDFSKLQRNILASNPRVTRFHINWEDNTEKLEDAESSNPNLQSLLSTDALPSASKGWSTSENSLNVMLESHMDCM

Target	NP40-soluble protein abundance (concentration: 1mM)	NP40-soluble protein abundance (concentration: 2mM)	NP40-soluble protein abundance (concentration: 4mM)	NP40-soluble protein abundance (concentration: 6mM)	NP40-soluble protein abundance (concentration: 8mM)	NP40-soluble protein abundance (concentration: 10mM)
PARP12 (UniProt Q9H0J9)	0.982 ± 0.046	0.946 ± 0.042	1.01 ± 0.022	0.991 ± 0.015	1.04 ± 0.029	1.01 ± 0.023
C16orf70 (UniProt Q9BSU1)	1.01 ± 0.056	0.978 ± 0.029	0.982 ± 0.042	1.01 ± 0.018	1.02 ± 0.02	1.05 ± 0.02
DYNLRB1 (UniProt Q9NP97)	0.996 ± 0.011	1.04 ± 0.054	0.977 ± 0.03	1.01 ± 0.018	0.9949 ± 0.0057	1.01 ± 0.02
NSMCE4A (UniProt Q9NXX6)	0.993 ± 0.068	0.945 ± 0.067	0.967 ± 0.056	0.933 ± 0.017	0.96 ± 0.026	0.941 ± 0.09
MRPL53 (UniProt Q96EL3)	0.987 ± 0.06	1.01 ± 0.023	0.986 ± 0.061	0.98 ± 0.045	1 ± 0.063	1 ± 0.066
UniProt Q9NXK8|Q9NXK8-2	1.018 ± 0.0035	1 ± 0.031	0.9901 ± 0.0047	0.9994 ± 0.008	1.005 ± 0.0022	0.998 ± 0.024
YBX2 (UniProt Q9Y2T7)	1.02 ± 0.029	1.06 ± 0.013	1.02 ± 0.018	1.01 ± 0.029	1.01 ± 0.036	1.038 ± 0.0094
PSMB7 (UniProt Q99436)	0.946 ± 0.04	0.909 ± 0.061	0.906 ± 0.057	0.928 ± 0.086	0.918 ± 0.081	0.9 ± 0.13
RAB39B (UniProt Q96DA2)	1 ± 0.025	0.934 ± 0.066	0.996 ± 0.019	0.9868 ± 0.0097	0.986 ± 0.015	0.954 ± 0.041
NIPSNAP1 (UniProt Q9BPW8)	0.94 ± 0.05	0.873 ± 0.075	0.943 ± 0.028	0.954 ± 0.08	1.02 ± 0.036	0.948 ± 0.021
MCEE (UniProt Q96PE7)	0.998 ± 0.04	1.01 ± 0.04	0.997 ± 0.046	1.06 ± 0.036	1.03 ± 0.08	1.05 ± 0.1
THRAP3 (UniProt Q9Y2W1)	1.11 ± 0.014	1.23 ± 0.1	1.2 ± 0.034	1.31 ± 0.044	1.32 ± 0.028	1.41 ± 0.03
UniProt Q9P0J0|Q9P0J0-2	0.912 ± 0.015	0.851 ± 0.095	0.89 ± 0.021	0.856 ± 0.017	0.877 ± 0.037	0.792 ± 0.047
NCOA5 (UniProt Q9HCD5)	1.09 ± 0.062	1.18 ± 0.039	1.37 ± 0.081	1.73 ± 0.1	1.89 ± 0.14	2.17 ± 0.35
UniProt Q96RL7|Q96RL7-2|Q96RL7-3|Q96RL7-4	0.982 ± 0.039	0.918 ± 0.098	0.969 ± 0.012	0.916 ± 0.024	0.949 ± 0.022	0.8993 ± 0.0069
UniProt Q9Y3B4	0.976 ± 0.061	0.981 ± 0.076	0.993 ± 0.019	0.968 ± 0.016	1.05 ± 0.051	1.01 ± 0.06
UniProt Q9NXR1|Q9NXR1-2|X5DR54	0.994 ± 0.029	1.07 ± 0.041	1.01 ± 0.025	0.978 ± 0.019	0.985 ± 0.026	0.9852 ± 0.0096
SRPRB (UniProt Q9Y5M8)	1.05 ± 0.021	1.06 ± 0.011	1.04 ± 0.021	1.08 ± 0.014	1.04 ± 0.014	1.08 ± 0.033
UniProt Q9UGJ1|Q9UGJ1-2|H3BPU4	1.01 ± 0.037	1.01 ± 0.024	1.04 ± 0.05	1 ± 0.028	1 ± 0.091	1.03 ± 0.08
PPCS (UniProt Q9HAB8)	1.03 ± 0.033	0.981 ± 0.038	1.01 ± 0.028	1.03 ± 0.02	1.03 ± 0.026	1.04 ± 0.021

Target	NP40-soluble protein abundance (concentration: 1mM)	NP40-soluble protein abundance (concentration: 2mM)	NP40-soluble protein abundance (concentration: 4mM)	NP40-soluble protein abundance (concentration: 6mM)	NP40-soluble protein abundance (concentration: 8mM)	NP40-soluble protein abundance (concentration: 10mM)
UniProt Q9HCJ0|Q9HCJ0-2	1.043 ± 0.0013	1.033 ± 0.0035	1.01 ± 0.013	1.01 ± 0.022	1 ± 0.016	1.02 ± 0.02
UniProt Q9BZL4-4|Q9BZL4	1 ± 0.033	1.04 ± 0.036	1.01 ± 0.047	0.997 ± 0.023	0.978 ± 0.017	0.999 ± 0.015
UniProt Q9UMZ2|Q9UMZ2-5|Q9UMZ2-9	1.02 ± 0.035	1.05 ± 0.064	1.03 ± 0.031	0.978 ± 0.035	0.955 ± 0.021	0.981 ± 0.037
CCDC86 (UniProt Q9H6F5)	1.12 ± 0.025	1.17 ± 0.096	1.2 ± 0.017	1.25 ± 0.05	1.31 ± 0.084	1.4 ± 0.13
PSMD1 (UniProt Q99460)	0.902 ± 0.044	0.887 ± 0.06	0.851 ± 0.094	0.863 ± 0.11	0.848 ± 0.098	0.847 ± 0.13
UniProt Q9BYX2|Q9BYX2-2	0.981 ± 0.013	0.9921 ± 0.0015	1 ± 0.028	0.985 ± 0.042	0.972 ± 0.012	0.9639 ± 0.0013
UniProt Q9H0A0|Q9H0A0-2|A0A087WV29	1.47 ± 0.19	1.5 ± 0.19	1.62 ± 0.21	1.66 ± 0.17	1.79 ± 0.25	1.8 ± 0.17
UniProt Q9H773|H3BSA6	1.03 ± 0.02	1.01 ± 0.019	1.041 ± 0.0073	1.03 ± 0.015	1.01 ± 0.019	1 ± 0.022
UniProt Q99571|Q99571-2|F6SFZ6	0.986 ± 0.019	0.959 ± 0.019	0.971 ± 0.019	1.014 ± 0.0026	1.012 ± 0.0075	1.01 ± 0.039
UniProt Q9NYF8|Q9NYF8-2|Q9NYF8-3|E9PK91	1.1 ± 0.018	1.19 ± 0.08	1.19 ± 0.033	1.29 ± 0.1	1.31 ± 0.11	1.43 ± 0.12
UniProt Q9HC36	1.05 ± 0.047	1.1 ± 0.088	1.23 ± 0.12	1.37 ± 0.18	1.51 ± 0.22	1.6 ± 0.28
CBX8 (UniProt Q9HC52)	1.08 ± 0.015	1.1 ± 0.04	1.13 ± 0.018	1.23 ± 0.028	1.33 ± 0.062	1.39 ± 0.044
ZNF512B (UniProt Q96KM6)	1.01 ± 0.017	1.09 ± 0.06	1.1 ± 0.061	1.13 ± 0.044	1.16 ± 0.05	1.17 ± 0.064
CHST12 (UniProt Q9NRB3)	1.001 ± 0.0077	0.999 ± 0.01	0.9935 ± 0.0064	1 ± 0.016	1.017 ± 0.0078	1.011 ± 0.0063
ASF1A (UniProt Q9Y294)	0.958 ± 0.077	0.863 ± 0.091	0.904 ± 0.068	0.921 ± 0.037	0.946 ± 0.032	0.844 ± 0.11
UniProt Q96JP5|A0A0A6YYC7|Q96JP5-2	1.01 ± 0.017	1.05 ± 0.03	1.01 ± 0.021	1.04 ± 0.068	0.987 ± 0.057	1.01 ± 0.046
NOP58 (UniProt Q9Y2X3)	1.11 ± 0.021	1.17 ± 0.013	1.17 ± 0.014	1.24 ± 0.054	1.32 ± 0.033	1.46 ± 0.057
DDX21 (UniProt Q9NR30)	1.21 ± 0.11	1.25 ± 0.13	1.39 ± 0.23	1.55 ± 0.31	1.66 ± 0.38	1.78 ± 0.4
UniProt Q9Y2Y0|Q9Y2Y0-2	0.982 ± 0.014	0.972 ± 0.026	0.989 ± 0.036	0.988 ± 0.049	0.975 ± 0.032	0.953 ± 0.015
UniProt Q9NUY8|Q9NUY8-2	0.961 ± 0.0094	0.999 ± 0.026	0.986 ± 0.014	1 ± 0.035	0.991 ± 0.027	1.01 ± 0.031

Target	NP40-soluble protein abundance (concentration: 1mM)	NP40-soluble protein abundance (concentration: 2mM)	NP40-soluble protein abundance (concentration: 4mM)	NP40-soluble protein abundance (concentration: 6mM)	NP40-soluble protein abundance (concentration: 8mM)	NP40-soluble protein abundance (concentration: 10mM)
CISD1 (UniProt Q9NZ45)	1 ± 0.047	1.04 ± 0.046	1 ± 0.04	0.992 ± 0.039	1.02 ± 0.0018	0.968 ± 0.051
TIPIN (UniProt Q9BVW5)	0.948 ± 0.06	1.04 ± 0.14	0.933 ± 0.072	0.928 ± 0.063	0.911 ± 0.057	0.929 ± 0.093
NARS2 (UniProt Q96I59)	0.955 ± 0.032	0.904 ± 0.033	0.927 ± 0.036	1 ± 0.048	1 ± 0.011	0.963 ± 0.066
SUPT16H (UniProt Q9Y5B9)	1.03 ± 0.016	1.01 ± 0.023	1.1 ± 0.049	1.24 ± 0.053	1.33 ± 0.055	1.46 ± 0.12
UBAC1 (UniProt Q9BSL1)	0.965 ± 0.0098	1.01 ± 0.011	0.998 ± 0.028	0.955 ± 0.015	0.932 ± 0.036	0.933 ± 0.034
UniProt Q9UG63|Q9UG63-2	1.04 ± 0.06	1.15 ± 0.065	1.41 ± 0.054	1.82 ± 0.11	2.25 ± 0.15	2.54 ± 0.26
CHMP6 (UniProt Q96FZ7)	1.03 ± 0.028	1.05 ± 0.022	1.03 ± 0.038	1.01 ± 0.03	1.02 ± 0.032	0.964 ± 0.033
RTN4 (UniProt Q9NQC3)	1.05 ± 0.014	1.07 ± 0.057	1.04 ± 0.028	1.02 ± 0.014	1.01 ± 0.032	1.03 ± 0.065
RBM27 (UniProt Q9P2N5)	1.04 ± 0.021	1.15 ± 0.062	1.13 ± 0.05	1.24 ± 0.12	1.25 ± 0.11	1.34 ± 0.16
UTP11 (UniProt Q9Y3A2)	1.02 ± 0.026	1.04 ± 0.037	1.03 ± 0.025	1.05 ± 0.026	1.05 ± 0.018	1.08 ± 0.018
GDE1 (UniProt Q9NZC3)	1.01 ± 0.043	1.02 ± 0.034	1.01 ± 0.03	1.01 ± 0.08	0.995 ± 0.05	1.01 ± 0.06
UniProt Q96P48|Q96P48-3	0.968 ± 0.022	0.896 ± 0.14	0.983 ± 0.07	0.903 ± 0.059	0.955 ± 0.066	0.882 ± 0.062
UniProt Q9H6A9|Q9H6A9-2	1.01 ± 0.016	1.02 ± 0.027	0.98826 ± 0.00019	0.989 ± 0.028	0.9847 ± 0.0089	0.9795 ± 0.0059
UniProt Q9NPG3|Q9NPG3-2	1.01 ± 0.013	1.05 ± 0.037	1.07 ± 0.021	1.06 ± 0.034	1.06 ± 0.022	1.09 ± 0.067
RNF114 (UniProt Q9Y508)	1.034 ± 0.0076	0.993 ± 0.021	1.03 ± 0.019	1.024 ± 0.0039	1.04 ± 0.018	1 ± 0.013
DNAJC7 (UniProt Q99615)	1.02 ± 0.012	1.05 ± 0.052	1.01 ± 0.015	1.03 ± 0.016	1.02 ± 0.013	1.04 ± 0.024
CPSF2 (UniProt Q9P2I0)	1.01 ± 0.016	1 ± 0.053	1.03 ± 0.027	1.03 ± 0.061	1.05 ± 0.035	1.07 ± 0.055
UniProt Q9BRG1|K7EKV4	1.04 ± 0.028	0.957 ± 0.094	1.02 ± 0.063	0.931 ± 0.043	0.982 ± 0.071	0.942 ± 0.099
UniProt Q96RP9|Q96RP9-2	0.99 ± 0.021	0.981 ± 0.031	0.989 ± 0.02	0.976 ± 0.01	0.972 ± 0.022	0.949 ± 0.029
UniProt Q9ULV4|Q9ULV4-2|Q9ULV4-3	1.07 ± 0.04	1.11 ± 0.056	1.12 ± 0.026	1.26 ± 0.015	1.33 ± 0.018	1.39 ± 0.037
